Screening data deposited in PubChem by Center for Chemical Genomics, University of Michigan.
TAR Tat displ – HIV-1 TAR-Tat binding disruption | HIV-1 TAR RNA, Tat peptide displacement FRET; stronger effect = higher value | AID 1259389 | z-score (no concentration beside the values) | actives 0.6% (n = 100,000); active = z-score of 3 or more in at least 2 runs
CDC25B CDK2 inh – human CDC25B-CDK2/CyclinA binding inhibition; P30305+P24941; actives 0.72% (n = 94,000); AID 1259370; z-score (concentration not given with the values); HTRF CDC25B-CDK2/CyclinA binding, anti-His/anti-Flag; stronger effect = higher value; in the data active = z-score above about 3.2
Each line names hits and unclear results; the compound was inactive in the other large screens. Sampled rows, rich in hits. Any-hit rate of the full collection: about 0.86%.

Cc1cccn2c(=O)c3cc(C(=O)N4CCN(c5cccc(Cl)c5)CC4)sc3nc12	none (no result: TAR Tat displ)
CCOCCCNc1nc2c(S(=O)(=O)c3ccccc3)nnn2c2ccccc12	TAR Tat displ 11
COCCCNS(=O)(=O)c1ccc2c(c1)CCCC(=O)N2	none (no result: CDC25B CDK2 inh)
CC(O)c1nc2ccccc2[nH]1 (stereo not drawn)	none (no result: TAR Tat displ)
COc1cccc(C2CC(=O)N3CN(c4ccccc4F)CSC3=C2C#N)c1OC (stereo not drawn)	CDC25B CDK2 inh 4.2
CN(C)CCCN1C(=O)c2oc3ccc(F)cc3c(=O)c2C1c1cccc(Cl)c1 (stereo not drawn)	none (no result: CDC25B CDK2 inh)
O=C1NC(=S)N/C1=C/c1ccc(-c2cc(C(=O)O)ccc2Cl)o1	CDC25B CDK2 inh 3.6 (no result: TAR Tat displ)
CN1CCc2c(sc3c2C(=O)NC(c2ccc(O)c(O)c2)N3)C1 (stereo not drawn)	TAR Tat displ 13
COc1cc(C2CC(=O)N3CN(c4ccc(C)cc4)CSC3=C2C#N)cc(Br)c1O (stereo not drawn)	none
Cc1nn(C)c2c1c(C(F)(F)F)cc(=O)n2CCOc1ccccc1	none (no result: CDC25B CDK2 inh)
Cc1ccc(-c2nc3ccc(N)cc3[nH]2)cc1	none
CCN(CC)CCCNC(=O)c1nn(C)c2c1CS(=O)(=O)c1ccccc1-2	TAR Tat displ 6.9
Cc1cccc(Cn2c(=O)n(Cc3ccco3)c(=O)c3oc4ccccc4c32)c1	none (no result: CDC25B CDK2 inh)
O=C(NCC1CCCO1)C1=Cc2ccccc2OC1 (stereo not drawn)	none (no result: CDC25B CDK2 inh)
COc1ccc(C(=O)Cn2c3ccccc3n3nc(-c4ccco4)nc23)cc1OC	none
CC1CCCC(NC(=O)C2(C)Cn3c(cc4occc43)C(=O)N2C2CCCC2)C1C (stereo not drawn)	none (no result: CDC25B CDK2 inh)
COc1ccc2c(c1)[C@@]1(C)CCC(=O)C[C@@H]1CC2	none (no result: CDC25B CDK2 inh)
Clc1cc2c(c3ncccc13)OCN(CCc1ccccc1)C2	none (no result: TAR Tat displ)
c1ccc(-c2n[nH]c3c2cnc2ccccc23)cc1	none
Cc1ccc(C)n1-c1ccc(SCC(=O)O)cc1	TAR Tat displ 27
Cn1nc(C(=O)NCc2ccccn2)c2c1-c1ccccc1S(=O)(=O)C2	none
CCCC(=O)Nc1nnc(SCc2cc(=O)n3nc(CC)sc3n2)s1	none (no result: CDC25B CDK2 inh)
COc1cc(OC)cc(C(=O)Nc2noc3ccccc23)c1	none
Cc1cc(C(=O)Nc2nc(-c3ccc(C)c(Cl)c3)c(C)s2)no1	none (no result: TAR Tat displ)
Cc1nc(NCc2ccccc2)cc(-c2ccccc2)n1	none
COC(=O)c1c(C)oc2ccc(NS(=O)(=O)c3ccc(Cl)cc3)cc12	none
Fc1cc(F)cc(CN2CCc3nc(Nc4ccc5c(c4)OCCO5)ncc3C2)c1	none (no result: CDC25B CDK2 inh)
O=C1Nc2ccc(S(=O)(=O)NCc3ccccc3)cc2C1=O	TAR Tat displ 6.2 (no result: CDC25B CDK2 inh)
CCOC(=O)C(C)c1nc2ccccc2[nH]c1=O (stereo not drawn)	none (no result: TAR Tat displ)
COc1ccc(Br)cc1CNC(=O)Cn1ncn2c(cc3cc(F)ccc32)c1=O	none
CC1=C(c2ccccc2)S(=O)(=O)NC1=NCCCN1CCN(c2cc(C)ccc2C)CC1	CDC25B CDK2 inh 13
Cn1c(=O)n(C/C=C/c2ccccc2)c(=O)c2c1nc1n2CCN1c1ccc(F)cc1	TAR Tat displ 12 (no result: CDC25B CDK2 inh)
O=C(Nc1onc2c1CCCC2)C1COc2ccccc2O1 (stereo not drawn)	none
O=C(CSc1n[nH]c(-c2ccco2)n1)c1ccc(Cl)cc1	TAR Tat displ 17
CCOC(=O)c1c(S(=O)(=O)NCCN2CCC(C)CC2)c(C)n(C)c1C	none (no result: CDC25B CDK2 inh)
NCCc1ccc(O)c(O)c1	TAR Tat displ 25
O=c1c(O)c(-c2ccc(O)cc2O)oc2cc(O)cc(O)c12	TAR Tat displ 25
O=C(Cn1cnc(S(=O)(=O)N2CCCC2)c1)Nc1ccc(F)c(F)c1	none (no result: CDC25B CDK2 inh)
CCNC(=O)c1cn2c3c(ccc(Cl)c3c1=O)OC(C)C2 (stereo not drawn)	none (no result: CDC25B CDK2 inh)
Cc1ccc(S(=O)(=O)NCCn2c(C)nc3cccnc32)cc1	none (no result: CDC25B CDK2 inh)
O=c1c(O[C@@H]2OC([C@H](O)CO)[C@H](O)[C@H]2O)c(-c2ccc(O)c(O)c2)oc2cc(O)cc(O)c12 (stereo partly drawn)	TAR Tat displ 27 (no result: CDC25B CDK2 inh)
O=c1c(O)cccc2cc(O)c(O)c(O)c12	TAR Tat displ 30 (no result: CDC25B CDK2 inh)
COc1ccccc1-c1nc2c(c(=O)[nH]1)Cc1cc(Br)ccc1O2	none
